Experimental findings from the supplement of paper PMC7556523 are described below.

Assay [1] relates to Sporothrix brasiliensis CBS 133006. As to the kind of experiment: growth inhibition relative to untreated control; higher = more growth inhibition (more antifungal activity), active = 80 or more; extreme values may be limits of the assay. The following applies: 1 µM; 48 h. In outline: (§1)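 Before testing, the reference isolates were kept in brain heart infusion broth with 2% glucose at 36°C for 7 days to give yeast-form cells. These cells, at 1 x 10^5 CFU/ml, received library compounds at a final 1 μM and were held 48 h at 35°C in 5% CO2. Growth was checked by eye under an inverted light microscope and quantified spectrophotometrically in quadruplicate, and the value is percent growth inhibition versus untreated cells.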

The subject of assay [2] is Sporothrix schenckii ATCC 32286. The description is as above. To be noted: 1 µM; 48 h. In a few lines: as §1

A number with no mark means an inactive call.

Regarding `Cn1ccnc1CNCCS(=O)(=O)c1cccc(Nc2ccc(-c3cccc(F)c3)cn2)c1`, the values for the growth inhibition in assay [1] and in assay [2] were 4.25% and 0%, respectively.

With `Clc1ccc(CN2CCN(C3=NCCN3)CC2)cc1Cl`, the growth inhibition in assay [1] was 18.8%; in assay [2], 17%.

Turning to `COc1cccc(-c2nc3c(N4CCCC4)cccc3n2CC2CCCN2)n1` (configuration not stated), the figures for the growth inhibition in assay [1] and in assay [2] were 0% and 9.5%, respectively.

In the case of `O=C(Nc1ccc(N2CCNCC2)nc1)c1oc(-c2ccccc2)nc1C(F)(F)F`, the values for the growth inhibition in assay [1] and in assay [2] were 15.2% and 13.5%, respectively.

As for `CCc1ccc(S(=O)(=O)Nc2cc(CN3CCN(CCC(C)C)CC3)ccc2C)cc1`, the growth inhibition was 1.75% in assay [1] and 21.2% in assay [2].

As for `O=C(Nc1nc(-c2ccccn2)cs1)c1cncn1-c1ccccc1`, the growth inhibition is 17.5% in assay [1] and 15.2% in assay [2].

Regarding `Nc1ccc(C(=O)Nc2ccc(-c3nc4ccccc4o3)cc2)cc1`, the growth inhibition in assay [1] is 5.5%; in assay [2], 0%.

As to `Cc1cccc(Cn2ccc(NC(=O)c3ccc4c(c3)OCO4)n2)c1`, the results for the growth inhibition in assay [1] and in assay [2] were 7.5% and 7.25%, respectively.

With `Nc1ncnc2c1c(Cc1cccc3ccccc13)nn2CC1CCNCC1`, the growth inhibition in assay [1] and in assay [2] was 0% each time.

In the case of `CO[C@H]1/C=C\O[C@@]2(C)Oc3c(C)c(O)c4c(O)c(/c(=C/NN5CCN(C)CC5)c(O)c4c3C2=O)=N\C(=O)/C(C)=C\C=C/[C@H](C)[C@H](O)[C@@H](C)[C@@H](O)[C@@H](C)[C@H](OC(C)=O)[C@@H]1C`, the values for the growth inhibition in assay [1] and in assay [2] were 3% and 11.2%, respectively.

Regarding `Nc1ncnc2c1ncn2[C@@H]1O[C@H](COS(=O)(=O)NC(=O)c2ccccc2O)[C@@H](O)[C@H]1O`, the growth inhibition in assay [1] was 5.25%; in assay [2], 9%.
